Data: publication PMC4336329 (PLoS ONE, 2015)
The campaign covered roughly 310,000 compounds. About 14,000 (4.5%) showed an effect of 50% or more. The effect is printed as a negative number. Many of the other results were omitted from the sample, so strong results are more common in it than they were.

Each compound was assayed against human ether-à-go-go-related gene (hERG) potassium channel (human, UniProt Q12809) (assay: primary screen, population patch clamp on CHO cells stably expressing hERG; higher = less effect of the substance).
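Further: peak tail current of the secondary pulse compared with the same well before compound.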

human ether-à-go-go-related gene (hERG) potassium channel, sequence (Q12809 whole entry, looked up): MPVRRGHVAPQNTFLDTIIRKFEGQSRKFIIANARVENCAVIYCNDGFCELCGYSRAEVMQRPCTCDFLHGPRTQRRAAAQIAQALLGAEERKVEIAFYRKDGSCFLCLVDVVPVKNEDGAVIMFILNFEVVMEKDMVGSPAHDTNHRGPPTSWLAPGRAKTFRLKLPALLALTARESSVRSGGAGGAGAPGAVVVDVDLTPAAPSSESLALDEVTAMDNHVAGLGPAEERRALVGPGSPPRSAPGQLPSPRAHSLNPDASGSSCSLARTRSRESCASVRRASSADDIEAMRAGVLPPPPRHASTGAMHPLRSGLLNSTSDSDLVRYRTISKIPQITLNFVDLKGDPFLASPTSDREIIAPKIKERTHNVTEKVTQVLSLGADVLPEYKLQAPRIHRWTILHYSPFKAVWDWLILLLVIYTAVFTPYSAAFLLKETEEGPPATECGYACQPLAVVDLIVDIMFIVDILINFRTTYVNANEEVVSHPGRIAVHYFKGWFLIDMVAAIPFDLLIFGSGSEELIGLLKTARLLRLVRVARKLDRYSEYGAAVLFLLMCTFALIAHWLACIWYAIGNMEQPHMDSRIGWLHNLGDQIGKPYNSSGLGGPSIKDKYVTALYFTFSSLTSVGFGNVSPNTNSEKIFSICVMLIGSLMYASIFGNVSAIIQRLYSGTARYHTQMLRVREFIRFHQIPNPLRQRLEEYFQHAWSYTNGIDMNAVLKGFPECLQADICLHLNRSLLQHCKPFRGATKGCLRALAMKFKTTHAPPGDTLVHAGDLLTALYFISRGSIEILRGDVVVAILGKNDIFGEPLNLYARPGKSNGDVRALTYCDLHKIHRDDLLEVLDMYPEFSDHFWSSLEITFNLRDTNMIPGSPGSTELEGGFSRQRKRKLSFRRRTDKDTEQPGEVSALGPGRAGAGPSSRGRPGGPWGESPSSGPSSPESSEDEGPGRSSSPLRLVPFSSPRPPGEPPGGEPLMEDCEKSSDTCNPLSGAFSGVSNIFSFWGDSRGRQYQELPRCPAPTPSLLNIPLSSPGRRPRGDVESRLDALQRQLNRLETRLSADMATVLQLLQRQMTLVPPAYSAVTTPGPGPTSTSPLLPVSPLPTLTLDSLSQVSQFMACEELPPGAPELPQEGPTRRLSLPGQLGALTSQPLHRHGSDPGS

Row | SMILES | hERG current change (%, negative = inhibition) at 10uM
1 | COCCNC(=O)Cn1cc(C(=S)N2CCCCC2)c2ccccc21 | 18.7%
2 | COc1ccc(SCCN2CCN(CC(C)C)CCC2=O)cc1 | -42.9%
3 | Fc1cccc(Nc2nc3ccccc3n3cnnc23)c1 | 4.55%
4 | CC(C)(C)OC(=O)NCCCC[C@H](NC(=O)c1[nH]cnc1C(=O)Nc1ccccc1)C(=O)OC(C)(C)C | 15.6%
5 | Cc1ccc(C(=O)CSc2nnc(-c3ccco3)n2Cc2ccccc2)cc1 | -17.8%
6 | COc1ccc(N2CCN(C(=O)CN(c3cccc(OC)c3)S(=O)(=O)c3ccccc3)CC2)cc1 | -19.4%
7 | Cl.Cn1cccc1CNCCc1ccccc1 | -1.74%
8 | O=C(C1CCN(c2nnc(-n3cccc3)s2)CC1)N1CCCCC1 | -6.55%
9 | COc1ccc(OC)c(-n2nnnc2SCC(=O)Nc2nc(C)c(C)s2)c1 | -1.73%
10 | COc1ccc(N2CCN(C(CNC(=O)Oc3ccccc3)c3cccnc3)CC2)cc1 (stereo not shown) | -27.5%
11 | C/C=C(/C)C(=O)O[C@@H]1[C@H](OC(C)=O)c2c(ccc3ccc(=O)oc23)OC1(C)C | -36%
12 | COc1ccc(CN2CC[C@H]3C=CC[C@@H](C(=O)N4CCOCC4)[C@H]3C2=O)cc1OC | 7.75%
13 | CCN1CC(CN(C)Cc2nc(-c3ccc(OC)c4ccccc34)oc2C)CC1=O (stereo not shown) | -37.2%
14 | CCc1[nH]c(=S)c(C#N)c2c1CCCC2 | 14.9%
15 | Nc1cc(Cl)cc(C(=O)O)c1Cl | 15.9%
16 | Cc1cc([N+](=O)[O-])nn1CC(=O)Nc1sc2c(c1C(N)=O)CCCC2 | 7.62%
17 | Cl.O=C(CN1CCOCC1)Nc1ccc(OC(F)(F)F)cc1 | -8.1%
18 | COc1cccc2cc(/C(C)=N/NC(=O)c3ccco3)oc12 | -52.2%
19 | O=C(O)C(=O)O.O=[N+]([O-])c1ccc(OCCCCN2CCc3ccccc3C2)cc1 | -76.3%
20 | COc1ccc(CCNC(=O)C2CC(c3ccc([N+](=O)[O-])cc3)=NO2)cc1 (stereo not shown) | -61.6%
21 | O=C(OCC(=O)N1CCCC1=O)C1CCN(S(=O)(=O)c2c(Cl)cccc2Cl)CC1 | -36.1%
22 | COc1ccc(C(=O)N2CCC(CCC(=O)Nc3cccc(C)c3)CC2)cc1 | -68.3%
23 | Cc1ccccc1C(=O)Nc1ccccc1NC(=O)c1ccccc1Br | 25.4%
24 | Cc1cc(C)n(-c2nc(SCCN(C)C)c3c4c(sc3n2)CCCC4)n1 | -53.7%
25 | CC(=O)Nc1ccc(C2C(=O)c3ccccc3C2=O)cc1 | 21.4%
26 | COc1ccc(C(=O)C2CCCN(Cc3sc(N4CCCC4)nc3Cl)C2)c(OC)c1 (stereo not shown) | -49.7%
27 | COc1ccc(Cl)cc1NC(=O)CN1CCC(n2nnc3ccccc32)CC1 | -10.4%
28 | CO/N=C/NC(=O)NOCc1ccc(Cl)cc1Cl | -11.5%

Row | SMILES | hERG current change (%, negative = inhibition) at 10uM
29 | COC(=O)c1ccc(CN2C(=O)NC3(CCCCC3C)C2=O)o1 (stereo not shown) | -11.4%
30 | CCc1ccccc1NC(=S)NC1CC2CCCC(C1)N2Cc1cccs1 (stereo not shown) | -4.03%
31 | CCn1c(SCC(=O)Nc2oc(-c3ccccc3)c(-c3ccccc3)c2C#N)nnc1-c1cc(OC)cc(OC)c1 | -5.33%
32 | CCC(C)(C)C1CCC(=NNC(=O)c2ccoc2C)CC1 (stereo not shown) | 6.38%
33 | O=C(Cc1cccs1)N1CCC(c2nc3c(nnn3Cc3ccccc3)c(=O)[nH]2)CC1 | -56%
34 | COC(=O)C1=C(COc2ccccc2)NC(=O)NC1c1ccc(Br)cc1 (stereo not shown) | 0.599%
35 | CCOC(=O)/C(=N\Nc1cc(Cl)ccc1Cl)N1CCN(C)CC1 | -16.9%
36 | Fc1ccc(C2CC(c3ccccc3)n3ncnc3N2)cc1 (stereo not shown) | -29.3%
37 | O=C(OCC(=O)N1CCN(C(=O)c2ccco2)CC1)c1ccccc1OCc1ccccc1 | -43.3%
38 | CCCCNCC(O)(c1ccc(Cl)cc1)c1ccc(Cl)cc1 | -68%
39 | CO[C@@]1(NC(=O)C2SC(=C(C(N)=O)C(=O)O)S2)C(=O)N2C(C(=O)O)=C(CSc3nnnn3C)CS[C@@H]21 (stereo partly shown) | 13.6%
40 | C/C(=N\NC(=O)C1CC1)c1cccs1 | 9.16%
41 | COc1ccc(NC(=O)CN(C)CC(=O)Nc2sc3c(c2C(N)=O)CCC3)cc1 | -79%
42 | CN1CCC(Oc2ccccc2Sc2ccccc2)CC1.O=C(O)C(=O)O | -64.5%
43 | CCOC(=O)CN1CC23C=CC(O2)C(C(=O)Nc2cc(OC)ccc2OC)C3C1=O (stereo not shown) | -3.04%
44 | O=[N+]([O-])c1ccc2c(c1)C(c1ccccc1)=NCCN2 | -69.1%
45 | CC(C)N(C(=O)CN1CCN(C(=O)C2COc3ccccc3O2)CC1)C(C)C (stereo not shown) | -0.817%
46 | Cc1sc2nc(CN3CCCC3)nc(N3CCN(C(=O)c4ccco4)CC3)c2c1C | -68.6%
47 | COc1ccc(/C=C/C(=O)NCCNC(=O)c2ccccc2)cc1OC | -8.61%
48 | CCN(CC)C(=O)C1CCN(CC2CC=CCC2)CC1 (stereo not shown) | -0.0716%
49 | COc1ccc(N2CCN(C(=O)COC(=O)Cc3c(F)cccc3Cl)CC2)cc1 | -79%
50 | COc1ccc(S(=O)(=O)N2CCC(C(=O)NCCN3CCOCC3)CC2)cc1 | 14.2%
51 | COc1ccc(CNC(=O)C2CC(c3ccccc3[N+](=O)[O-])=NO2)cc1 (stereo not shown) | -27.7%
52 | CC1=NN(C(=O)c2ccc(Cn3nc(C)c([N+](=O)[O-])c3C)o2)C(O)(C(F)(F)F)C1 (stereo not shown) | -52.8%
53 | OCCC1CN(Cc2cccn2-c2nccs2)CCN1C1CCCCC1 (stereo not shown) | -37.8%
54 | CCSc1nnc2c(n1)OC1(CCCC1)Nc1ccccc1-2 | 2.61%
55 | CCCC(NCC(O)COc1ccc(-c2ccccc2)cc1)c1ccccc1 (stereo not shown) | 10.3%
